# From PubChem BioAssay
# Sampled rows, rich in hits. Any-hit rate of the full collection: about 7.5%.
# Vaccinia mCherry: inhibitors of vaccinia virus infection (mCherry reporter signal); Potency, µM (top dose mostly 36.5 µM), hits mostly inhibitors; hit rate 0.63% among 310,000; Vaccinia virus mCherry reporter infection, fluorescence; calls by dose curve; tested in A549 cells; note: nearly all actives have a fitted effect of over 35% in size
# HCV inh: inhibitors of hepatitis C virus infection | AID 651820 | Huh7.5.1 HCVcc-Cre infection, luciferase reporter, 44 h | hit rate 3.4% among 340,000 | Potency, µM (series often up to 41.8 µM), hits mostly inhibitors
#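 Luciferase read-out (15 sec integration) after a 15 min room-temperature substrate step quantifies HCVcc-Cre infection. Cells, 1,000 per well, had compound added 4 h post-plating, then virus at ~0.5 moi, and were cultured 44 h.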
# Vaccinia Venus: inhibitors of vaccinia virus (Venus reporter); Vaccinia virus Venus reporter expression, fluorescence; Potency, µM (top dose mostly 36.5 µM), most hits filed as inhibitors; hit rate 0.46% among 330,000; AID 720580; calls by dose curve; tested in A549 cells; note: nearly all actives have a fitted effect of over 30% in size
# FMDV inh: antivirals against foot and mouth disease virus. FMDV antiviral cell-based qHTS. Potency, µM (series often up to 57.9 µM), usual class: inhibitors. hit rate 1.2% among 410,000. AID 1159524; calls by dose curve; tested in HEK293T cells; note: read-out not given here; nearly all actives have a fitted effect of over 45% in size
# Giardia FBPA inh: inhibitors of Giardia lamblia fructose-1,6-bisphosphate aldolase; Potency, µM (highest dose often 59.6 µM), hits mostly inhibitors; purified Giardia FBPA; hit rate 0.71% among 290,000; A8B2U2; note: nearly all actives have a fitted effect of over 55% in size
# Target sequence (A8B2U2 whole entry, looked up): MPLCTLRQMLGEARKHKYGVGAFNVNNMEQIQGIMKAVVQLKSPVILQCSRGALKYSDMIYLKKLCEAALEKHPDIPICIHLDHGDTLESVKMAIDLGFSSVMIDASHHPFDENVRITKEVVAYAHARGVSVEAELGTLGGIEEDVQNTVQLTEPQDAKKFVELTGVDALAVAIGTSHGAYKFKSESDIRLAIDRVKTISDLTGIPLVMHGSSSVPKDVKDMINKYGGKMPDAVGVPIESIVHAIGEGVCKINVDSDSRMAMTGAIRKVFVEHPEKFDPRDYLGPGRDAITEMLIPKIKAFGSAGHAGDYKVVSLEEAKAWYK
#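 Giardia FBPA (40 nM reagent) was preincubated 10 min at RT with compound (up to 57.5 uM final), then substrate plus GAPDH/TPI/NAD/arsenate coupling system with diaphorase/resazurin was added; resorufin fluorescence (525/598 nm) was read after 20 min.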
# HCMV antiviral: inhibitors of human cytomegalovirus; HFF cells, HCMV-luciferase reporter, 72 h; hits give low values; activity change, negative = inhibition, % at 57.5 µM; hit rate 4.5% among 410,000; AID 1259415; in the data active = activity change below about -60%; inconclusive = no clear call, values can overlap the other calls; inactive = above about -39%
#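 Luciferase read-out from HCMV-luciferase-infected HFFs (MOI 1 PFU/cell) 72 h post infection at 37C; compounds added after 16 h cell attachment; activity normalized between buffer-only basal and Salinomycin (10uM) inhibitor controls.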
# A number is an active result; – = inactive; ? = inconclusive; · = not tested or not shown; + = active, no number; ! = not confirmed by another sample; [ ] = remark or other dose. Unless noted, calls come from the whole dose curve; as a rule, active = well fitted curve in the direction sought with a large enough effect; inconclusive = small, poorly fitted or top-dose-only effect, or another doubt; inactive = no such curve, though single readings can be large; an effect the other way counts as inactive or inconclusive.
SMILES,Vaccinia mCherry,HCV inh,Vaccinia Venus,FMDV inh,Giardia FBPA inh,HCMV antiviral
Oc1ccc(/C=N/Nc2cc(N3CCCC3)nc(N3CCCC3)n2)cc1,–,?,–,·,?,?
CC(OC(=O)/C=C/c1ccccc1Cl)C(=O)NC1CCCCC1C (stereo not given),–,–,–,–,·,–
O=C(NCc1ccc(Cl)cc1)O[C@H]1CC[C@@]23CCCN2C(=O)CCC[C@H]3[C@H]1Cc1ccccc1,·,·,·,·,·,–
CN(Cc1cnn(-c2ccccc2)c1)C(=O)c1cccc(S(=O)(=O)N(C)c2ccccc2)c1,–,·,–,–,·,–
O=S(=O)(c1ccc2ccccc2c1)n1nc(-c2ccco2)nc1NCc1ccc(F)cc1,–,·,–,–,·,–
CN[C@@H]1CC[C@H](c2ccc(Cl)c(Cl)c2)c2ccccc21,·,·,·,?,–,·
O=C(NC1CCCCC1)c1ccc(S(=O)(=O)NCc2ccco2)cc1,·,–,·,–,–,–
CN(c1ccc(OCC(=O)NC2CCC(O)CC2)cc1)S(=O)(=O)c1ccc(Cl)cc1 (stereo not given),–,–,–,–,·,–
CCS(=O)(=O)c1ncc(Cl)c(C(=O)N2CCN(c3ccc(OC)cc3)CC2)n1,–,·,–,31.6µM,·,-98.6
Cc1ccnc(N2C(=O)c3cccc4c([N+](=O)[O-])ccc(c34)C2=O)c1,–,11µM,–,?,–,–
COc1ccc(/C=N/Nc2cc(N3CCCC3)nc(N3CCCC3)n2)cc1,?,7.1µM,?,?,?,-76
O=C(NCc1ccccc1)c1cccc(COc2ccc3c(c2)CCC3)c1,–,–,–,–,–,–
CCCCNC(=O)C[C@@H]1C[C@@]2(C(=O)OCC)CCCC=C2N(CCC2=CCCCC2)C1=O,–,·,–,–,·,–
CCc1cccc(OCC(=O)Nc2ccc(S(=O)(=O)N3CCCC3)cc2)c1,?,11µM,–,–,·,–
COc1ccc(OC)c(NC(=O)c2cc(S(=O)(=O)NCc3ccco3)ccc2F)c1,·,25µM,·,–,–,–
Cc1ccc2nc(-c3cccc(-c4cccc(Cl)c4)c3)c(NCc3ccccc3)n2c1,–,–,–,35.5µM,·,–
CCn1c2ccc(C)cc2c2n[nH]c(=S)nc21,–,–,–,–,–,–
CCCNC(=O)c1ccc(SCC(=O)N(CC)CC)c([N+](=O)[O-])c1,–,?,–,–,–,-67.4
CC(=O)C[n+]1cccc(Br)c1,–,·,–,·,·,·
O=C(Nc1ccccc1)N1CCN(C(=O)c2nsc3ccccc23)CC1,–,·,–,–,·,+
O=C(Oc1ccc(Cl)c2cccnc12)N1CCCCCC1,–[1.46 µM],–,–,–,–,-100
Cc1ccc(CN2CCC(NC(=O)c3ccccc3)CC2)cc1,–,–,–,–,–,–
CCn1cc(CN(C)S(=O)(=O)c2ccc3ccccc3c2)c(C)n1,?,7.94µM,–,?,–,-68.4
CCn1c(-c2ccccc2F)nc2cc(C(=O)NCc3ccc(C)o3)cc(NC(C)=O)c21,–,·,–,–,·,·
CCOC(=O)c1csc(CCNC(=O)c2ccccc2)n1,–,·,–,–,·,–
SMILES,Vaccinia mCherry,HCV inh,Vaccinia Venus,FMDV inh,Giardia FBPA inh,HCMV antiviral
COc1cc2c(cc1OC)C(c1ccccc1)N(C(=O)CCl)CC2 (stereo not given),–,–,–,7.1µM,–,-99
Cn1c(=O)[nH]c(=O)c2c1nc(Br)n2CCCSc1nc2ccccc2o1,·,?,·,22.4µM,–,-60.8
CCC(=O)N1CCc2cc(S(=O)(=O)Nc3cc(C)ccc3OC)ccc21,–,·,–,–,·,–
O=C1CN=C(c2ccccc2)c2oc3ccc(Br)cc3c2N1,·,–,·,–,–,–
COc1ccc(-c2sc3ccccc3c2C#CCO)cc1,?,28µM,?,–,–,?
COc1ccc(-c2c(O)c3cc(O)cc(O)c3oc2=O)cc1,·,·,·,·,–,·
COC(=O)[C@]1(C#N)[C@H](Cc2ccccc2)C(=O)N(Cc2ccc(Cl)cc2)[C@@H]1c1ccc(OC)cc1,·,·,·,·,·,–
COc1ccc(/C=N/Nc2cc(C)nc(NS(=O)(=O)c3ccc(C)cc3)n2)cc1,–,–,?,–,–,-62
Cc1nn(C(=O)c2cccc(F)c2)c(C)c1S(=O)(=O)N1CCOCC1,–,·,–,–,·,-81.1
COc1cccc(/C=N/NC(=O)c2ccc(-c3ccccc3)cc2)c1O,4.5µM,?,?,–,–,-98
Cc1cccc(NC(=S)N=Nc2c(O)n(C)c3ccc(S(=O)(=O)N4CCOCC4)cc23)c1,–,1.6µM!,–,–,–,–
COc1ccc(/C=C/C(=O)Nc2cccc(F)c2)cc1S(=O)(=O)N1CCOCC1,–,10µM,?,35.5µM,–,?
Cc1cnc(CNc2cc(-c3cccc(NS(C)(=O)=O)c3)ncn2)cn1,·,·,·,–,–,·
Cc1ccsc1C(=O)OCC(=O)NC1CCCC(C)C1C (stereo not given),–,–,–,–,·,–
Cc1cccc(OCC(=O)Nc2ccc(S(=O)(=O)N3CCCC3)cc2)c1,–,–,–,?,–,–
COc1cc(/C=N/NC(=O)CCn2cnc(-c3ccccc3)c2-c2ccccc2)ccc1O,8.91µM,–,?,–,–,–
Cc1ccc(/C=C/C(=O)c2ccccc(=O)c2O)cc1C,?,?,–,?,?,-66
COc1cccc(CNC(=O)CSc2nnc3c(n2)[nH]c2ccccc23)c1,–,10µM,–,?,–,–
CCCS(=O)(=O)c1c(S(=O)(=O)CCC)c2cc(C(C)(C)C)ccn2c1C(=O)c1ccccc1,–,·,–,?,·,-63.5
COc1cccc(CN2C(=O)NC(C)(C3CCN(Cc4cc(F)cc(F)c4)CC3)C2=O)c1OC (stereo not given),–,·,–,–,·,·
COc1cc(-c2cc(=O)c3c(O)cc(O)cc3o2)ccc1O,?,13µM,?,–,–,·
Cc1ccc(-n2ncc3c(=O)n(-c4ccc(C)c(C)c4)c(C)nc32)cc1,–,–,–,?,–,?
CC1CC(C)CN(Cc2nc(N)nc(Nc3ccc4ccccc4c3)n2)C1 (stereo not given),?,12.6µM,?,–,–,–
O=C(CSc1c2c(nc3ccccc13)CCCC2)NCc1ccco1,·,?,·,–,–,–
